# Assay results published in the supplement of paper PMC6135742.
# Counter-ions that a name gives are not always drawn. ± gives the standard deviation of the averaged measurements. Whole data set: some 2,600 compounds, median “MBP+ mature oligodendrocyte number relative to DMSO vehicle control” near -0.34, cut for the highest 2% near 13. The entries come from a sample that favours the highest values as a whole.
# System: jimpy (Plp1 jimpy) mouse iPSC-derived oligodendrocyte progenitor cells
# Experiment: MBP+ mature oligodendrocyte number relative to DMSO vehicle control (SDs above negative control mean); higher = more surviving jimpy oligodendrocytes (rescue)
# Settings: 10 µM; 3 days
# Description: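 Primary phenotypic screen of >3,000 bioactive compounds (Selleck L1700 and Sigma LO1280 libraries) at a single dose of 10 µM. Compounds were added to jimpy (Plp1 mutant) mouse iPSC-derived OPCs at the start of thyroid hormone-induced oligodendrocyte differentiation, one well per compound in 384-well plates. After 3 days cells were stained for MBP, Sox10 and DAPI and imaged with an Operetta system. MBP+ oligodendrocyte number and total cell number were expressed as the number of SDs above the mean of the DMSO negative control on the same plate (n=16 control wells per plate). Hits were defined as >=4 SD for oligodendrocytes and >=2 SD for total cells.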
row,SMILES,MBP+ mature oligodendrocyte number
1,NCCCCCNCC12CC3CC(CC(C3)C1)C2 [IEM 1754 dihydrobroMide],-4.82
2,O=C1NCN(c2ccccc2)C12CCN(CCCC(c1ccc(F)cc1)c1ccc(F)cc1)CC2 [Fluspirilene],-4.41
3,O=C1NCC2(CCN(CCc3ccccc3)CC2)O1 [Fenspiride HCl],21.6
4,O=C1NCC2(CCN(CCc3ccccc3)CC2)O1 [Fenspiride hydrochloride],10.5
5,O=C(O)P(=O)(O)O [Foscarnet Sodium],-1.56
6,CC(=O)OC[C@H]1O[C@@H]([S-])[C@H](OC(C)=O)[C@@H](OC(C)=O)[C@@H]1OC(C)=O.CCP(CC)CC.[Au+] [Auranofin],< -3.85
7,CC1(C)O[C@@H]2C[C@H]3[C@@H]4CCC5=CC(=O)C=C[C@]5(C)[C@H]4[C@@H](O)C[C@]3(C)[C@]2(C(=O)CO)O1 [Desonide],9.44
8,C[C@]12C=CC(=O)C=C1CC[C@@H]1[C@@H]2[C@@H](O)C[C@@]2(C)[C@H]1CC[C@]2(O)C(=O)CO [Prednisolone],7.54
9,CCCC1O[C@@H]2C[C@H]3[C@@H]4CCC5=CC(=O)C=C[C@]5(C)[C@H]4[C@@H](O)C[C@]3(C)[C@]2(C(=O)CO)O1 (stereo partly specified) [Budesonide],13.4 ± 10
10,Nc1ccccc1NC(=O)c1ccc(CNc2nccc(-c3cccnc3)n2)cc1 [Mocetinostat (MGCD0103)],< -6.7
11,"CC(O)C(O)[C@H]1CNc2nc(N)[nH]c(=O)c2N1 (stereo partly drawn) [(6R)-5,6,7,8-Tetrahydro-L-biopterin hydrochloride]",-1.5
12,"CCCn1c(=O)c2c(ncn2C)n(CCC)c1=O [1,3-Dipropyl-7-methylxanthine]",0.502
13,CO/N=C(\C(=O)N[C@@H]1C(=O)N2C(C(=O)O)=C(Cn3ccc(=N)n3CCO)CS[C@H]12)c1csc(N)n1 [Cefoselis Sulfate],0.982
14,CC(C)[C@H](NC(=O)c1ccc2ccccc2n1)C(=O)N[C@@H](CC(=O)O)C(=O)COc1c(F)cccc1F,24.8
15,CC(C)C[C@H](NC(=O)[C@@H](NC(=O)c1cccc(-c2ccccc2)n1)[C@@H](C)O)B(O)O,< -6.7
16,C[C@H](NC(=O)C(=O)Nc1ccccc1C(C)(C)C)C(=O)N[C@@H](CC(=O)O)C(=O)COc1c(F)c(F)cc(F)c1F [Emricasan],10.3
17,NC[C@@H]1O[C@H](c2ccccc2)Cc2c1ccc(O)c2O,-0.675
18,NC(N)=NC(N)=Nc1ccccc1 [1-Phenylbiguanide],0.289
19,CC(=O)[C@H]1CC[C@H]2[C@@H]3CC=C4C[C@@H](O)CC[C@]4(C)[C@H]3CC[C@]12C [Pregnenolone],-3.89
20,CC[C@H](/C=C/[C@@H](C)[C@H]1CC[C@H]2[C@@H]3CC=C4C[C@@H](O)CC[C@]4(C)[C@H]3CC[C@]12C)C(C)C [Stigmasterol],-1.84
21,C[C@]12CC[C@H](O)CC1=CC[C@@H]1[C@@H]2CC[C@]2(C)C(n3cnc4ccccc43)=CC[C@@H]12 [Galeterone],16.8
22,CC(C)C[C@H](NP(=O)(O)O[C@H]1O[C@H](C)[C@@H](O)[C@H](O)[C@@H]1O)C(=O)N[C@@H](Cc1c[nH]c2ccccc12)C(=O)O [Phosphoramidon disodium],-0.211
23,CN(N=O)C(=O)NC1C(O)OC(CO)C(O)C1O (stereo unspecified) [Streptozotocin (STZ)],0.109

row,SMILES,MBP+ mature oligodendrocyte number
1,CN(C)C1CCN(C(=O)c2ccc(NC(=O)Nc3ccc(-c4nc(N5CCOCC5)nc(N5CCOCC5)n4)cc3)cc2)CC1,< -6.01
2,CC(C)(N)c1ncc(-c2ccc(OC(F)(F)F)cc2)[nH]1,-1.43
3,O=C(NC(NC(=S)Nc1ccc(F)c([N+](=O)[O-])c1)C(Cl)(Cl)Cl)C(c1ccccc1)c1ccccc1 (stereo unspecified),-5.76
4,CCN(CC)Cc1ccc(C(=O)N(CCc2ccccc2OC)[C@@H]2CCNC2)cc1,-3.89
5,CCCC(CCC)C(=O)O [Valproic acid sodium],0.147
6,CC(C)[N+]1(C)[C@@H]2CC[C@H]1C[C@@H](OC(=O)C(CO)c1ccccc1)C2 (stereo partly specified) [Ipratropium bromide],-0.439
7,CC(C)[N+]1(C)[C@@H]2CC[C@H]1C[C@@H](OC(=O)C(CO)c1ccccc1)C2 (stereo partly specified) [Ipratropium Bromide],0.883
8,CCCC(CCC)C(=O)O [Valproic acid sodium salt (Sodium valproate)],0.72
9,CCCC(CCC)C(=O)O[C@H]1C[C@H]2CC[C@@H](C1)[N+]2(C)C [Anisotropine methyl bromide],32.5
10,CCCC(CCC)C(=O)O [Divalproex Sodium],2.05
11,"Nc1cc(C(F)(F)F)c(-c2cc(N3CCOCC3)nc(N3CCOCC3)n2)cn1 [BKM120 (NVP-BKM120, Buparlisib)]",-4.7
12,Clc1ccc(N2CCN(Cc3cc4ccccn4n3)CC2)cc1,0.61
13,"CCCCS(=N)(=O)CCC(N)C(=O)O (racemic) [DL-Buthionine-[S,R]-sulfoximine]",-0.472
14,COc1ccc(CCN(C)CCCC(C#N)(c2ccc(OC)c(OC)c2)C(C)C)cc1OC (racemic) [(±)-Verapamil hydrochloride],-2.6
15,C/C(O)=C(\C#N)C(=O)Nc1ccc(C(F)(F)F)cc1 [Teriflunomide],0.913
16,CC(C(=O)O)c1ccc(-c2ccccc2)c(F)c1 (stereo unspecified) [Flurbiprofen],-0.0169
17,CC(C)C[C@H](C(=O)O)c1cc(-c2ccc(C(F)(F)F)cc2)cc(-c2ccc(C(F)(F)F)cc2)c1,25.5
18,C=CC(=O)N1CCC[C@@H](n2nc(-c3ccc(Oc4ccccc4)cc3)c3c(N)ncnc32)C1,0.104
19,Cc1ccc(C(=O)N(CCCN)[C@@H](c2oc3cc(Cl)ccc3c(=O)c2Cc2ccccc2)C(C)C)cc1,< -4.81
20,"c1ccc(CN2CCC3(CCCc4ccccc43)CC2)cc1 [L-687,384 hydrochloride]",0.735
21,Cc1nn(-c2ccccc2)c(C)c1C=NN1CCN(Cc2ccccc2)CC1,14.2 ± 1.6
22,Cc1cccc(CN2CCN(C(c3ccccc3)c3ccc(Cl)cc3)CC2)c1 (stereo unspecified) [Meclizine 2HCl],-4.88
23,Nc1n[n+]([O-])c2ccccc2[n+]1[O-] [Tirapazamine],-2.44
